{"source": "PubChem BioAssay (NCATS)", "note": "Results filed as inconclusive are left out. A call without a number means that no potency is given here. Activity calls are given as the source filed them. Calls come from the whole dose curve; as a rule, active = well fitted inhibition curve with a large enough effect; inconclusive = small, poorly fitted or top-dose-only effect; inactive = flat fitted curve, though single readings scatter."}
{"biological_target": "Calcium and integrin-binding protein 1 (Homo sapiens) (UniProt Q99828)", "sequence (Q99828 whole entry, looked up)": "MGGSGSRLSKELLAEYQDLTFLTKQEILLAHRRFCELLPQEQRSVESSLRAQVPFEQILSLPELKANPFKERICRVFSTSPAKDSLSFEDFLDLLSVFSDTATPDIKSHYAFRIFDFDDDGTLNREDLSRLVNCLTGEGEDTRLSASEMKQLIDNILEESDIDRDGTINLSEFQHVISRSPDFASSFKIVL", "experiment": "Primary qHTS for Identification of Calcium Integrin Binding Protein 1 (CIB1) Competitor (AID 1508620);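 note: GST tagged CIB1 binding a fluorescein labelled alphaIIb integrin peptide tracer; top concentration of the series differs between compounds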", "conditions": "CIB1-GST / FITC-alphaIIb peptide fluorescence polarization; series mostly up to 114 µM", "outline": "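CIB1-GST (1 uM final) and compound incubated 15 min at room temperature before adding FITC-alphaIIb peptide tracer (100 nM final). Competition for binding read by fluorescence polarization (ex 480, em 540) after another 15 min at room temperature.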"}
{"smiles": "O=C(OCC#CCSc1nnc(-c2ccc3ccccc3c2)o1)c1ccc(F)c(F)c1", "Potency": "inactive"}
{"smiles": "O=C(Nc1ccccn1)c1sc2ccc([N+](=O)[O-])cc2c1Cl", "Potency": "inactive"}
{"smiles": "Cc1cc(-c2ccccc2)n2ncc(C(=O)Nc3ccccc3Sc3ccccc3)c2n1", "Potency": "inactive"}
{"smiles": "CCOc1ccc(CCNC(=O)c2cc3sccc3n2Cc2ccncc2)cc1OCC", "Potency": "inactive"}
{"smiles": "CC(C)c1ccccc1SC1=NS(=O)(=O)c2ccccc21", "Potency": "inactive"}
{"smiles": "O=C(Cc1ccccc1)Nc1sc2c(c1C(=O)Nc1cccc(Cl)c1)CCCC2", "Potency": "inactive"}
{"smiles": "CCOC(=O)c1cccc(-n2cccc2/C=C2\\NC(=O)N(CC(=O)O)C2=O)c1", "Potency": "inactive"}
{"smiles": "c1cncc(CNc2ncnc3ccc(-c4ccc5c(c4)OCO5)cc23)c1", "Potency": "inactive"}
{"smiles": "Cc1cccc(-c2csc(N3CCC(C(N)=O)CC3)n2)c1", "Potency": "inactive"}
{"smiles": "Cc1ccc(CNc2ncc(N3CCCCC3)cn2)cc1", "Potency": "inactive"}
{"smiles": "Cc1ccc(CNc2ccc(N3CCNCC3)cc2)cc1", "Potency": "inactive"}
{"smiles": "Cc1ccc(-c2ccc(C(C)Nc3nc(-c4ccccc4C(C)C)ncc3C)cc2)cn1", "note": "(stereo not drawn)", "Potency": "inactive"}
{"smiles": "O=C(OCC#CCNc1nnc(-c2cccc3ccccc23)o1)c1cccs1", "Potency": "inactive"}
{"smiles": "COC(=O)c1ccc(OC(C)=O)c2ncccc12", "Potency": "inactive"}
{"smiles": "COc1cc(NS(=O)(=O)c2ccc3ccccc3c2)c2ncccc2c1", "Potency": "inactive"}
{"smiles": "Cc1ccc(NS(=O)(=O)c2cc3c(cc2C)OCC(=O)N3)cc1C", "Potency": "inactive"}
{"smiles": "COc1ccc(C2Nc3ccccc3C(=O)N2Cc2ccccc2C(F)(F)F)cc1COc1ccc(NC(C)=O)cc1", "note": "(stereo not drawn)", "Potency": "inactive"}
{"smiles": "CCOC(=O)c1nn(-c2ccccc2)c(=O)c2c(N)sc(C)c12", "Potency": "inactive"}
